The whole screen tested about 53,000 sequences, of which about 3,700 (7%) were called active.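 The calls were made as follows: active = gene knockdowns whose robust z-score for IL-1 alpha signal is at least 2 or at most -2, so actives lie on both sides; inactive = the rest.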 The full list was thinned out, with actives kept by preference.

The nature of the experiment: Components of the Cytosolic LPS Sensing Pathway: Gene Identification via Genome-wide siRNA Screen.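 Also: robust z of the log signal after scaling to non-targeting control siRNA wells of the plate.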 Particulars: RAW264.7 macrophages, IL-1a HTRF, actives lie on both sides, screened at 100 nM (by protocol), cells primed 5 h with Pam3CSK4 first. The method in brief: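 Mouse macrophage line RAW264.7 is transfected with siRNA (100 nM final), grown 48h, primed with TLR ligand Pam3CSK4 5 h and given intracellular LipidA 24 h. IL-1a in supernatant is read by HTRF and viability by luminescence.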
As to GGCUCUAACAGCUACAUGUTT against Hspb7, the z-score is -2.21 (active).
Turning to GGUCAUGCAAGACAAGAUCTT against Lrrc8c, the z-score was 0.487 (inactive).
For the sequence CCACUUCUACAUACUUAAUTT against Plau, the z-score was 0.62 (inactive).
In the case of GAAGUCUGUGACCAGUUCCTT against Fgf2os, the z-score is 0.735 (inactive).
As for GGAACUGGGAGACCUAUAATT against Angptl2, the z-score was -2.01 (active).
The same measure for CGACGUAUCCGUUCUAUAATT against Eif2s1: -1.05 (inactive); for CGCUGAAAGUGAACGUAGGTT against Kcnv2: -1.14 (inactive).
The same measure for GGCUGACUGGACAAUAAAGTT against Krt85: -1.28 (inactive); for GGCUGUUGAACUUAAUCCCTT against Tomm70a: -2.25 (active); for GGAGAUCAUGUCAAAAAAGTT against Ibtk: -0.848 (inactive).
As for GGCCUGUUUUGAAGUAGAATT against B630019K06Rik, the z-score was 0.352 (inactive).
The result for GGCUCUUGAUACGAAUGUATT against Aadac reads -0.44 (inactive); that for GCCUCUAUUCUACACCACATT against Gpr137, -2.1 (active).
With GGUGUUCCUGGUGAAGCAATT against Camk1g, the z-score was 0.875 (inactive).
GGAGGAAUCAAAGGCUCCUTT against Slc39a5: the z-score is -0.319 (inactive).
The result for AGACUCGUACACGCAGGAATT against Ggn reads 0.882 (inactive); that for GGAGACUGCUAUAUUGGCUTT against 1700092C17Rik, -0.147 (inactive); that for GGUCCAGUGAAAUAAUAUCTT against Orc3, 0.774 (inactive).
Regarding CGAUUUCCUUGGCACCAAUTT against Arhgap1, the z-score was -0.675 (inactive).
Consider GGACAAGCAAGAAGGAAUUTT against Polr2j, for which the z-score is -2.43 (active).
For GCUUUUUACAGGAUAUACATT against Zfp644, the z-score was -0.143 (inactive).
As to GCUUUAUUCACUCACUUUCTT against Chsy3, the z-score is 0.814 (inactive).
Take GGUUUAGCAUCGUCCUAUATT against Crmp1: the z-score was -0.495 (inactive).
For the sequence ACUUCCUGAUUGAGAGAAATT against Olfr497, the z-score was -0.319 (inactive).
The same measure for “CGUUUGAAUAAUUCAGAGUTT against Armcx2”: -0.152 (inactive); for GGACCGCUACUAUUCAGGATT against Myh10: 0.93 (inactive).
CCCAUCAAAAGAAUCCACATT against Snrnp70: the z-score is -2.51 (active).
On to GCAAUGAGUAUUCAUGCAATT against Sec61a2, for which the z-score was -1.86 (inactive).
The result for GGACAAAUCUUUGUUUAGCTT against Plscr3 reads -0.0965 (inactive); that for CCAUCUAUUACGGAACGGGTT against Olfr324, 1.36 (inactive).
For the sequence GCUGUUCAAUUUGAUUACUTT against Dapp1, the z-score was 1.77 (inactive).
GGACUGAUAGAGGACUUCCTT against Bloc1s6: the z-score was -0.56 (inactive).
With CCUAGACGUGACUUAAUAUTT against Rabggtb, the z-score was 2.09 (active).
Take GGAGAAGUAAUGACAAAUUTT against Foxp4: the z-score is -1.47 (inactive).
As for CGUAGUCGAUUCAGGAGAGTT against Gm10439, the z-score was -0.356 (inactive).
In the case of GGUAUUUCGAAACCUCCGUTT against H2-Q10, the z-score was 2.01 (active).
On to GGCCUUGGCAAUUAUUUGUTT against Syap1, for which the z-score is -0.0759 (inactive).
Turning to GGUGGCGGGAGAUGUUUUUTT against Pex6, the z-score was 0.85 (inactive).
The same measure for GGACGAACAGUAUUAUACUTT against Lhx5: 2.11 (active); for GGACAGGUACUUUUCCCUGTT against Gnpda2: -1.19 (inactive); for GCAGUCUCCAAUUGAGAUUTT against Car13: -0.0313 (inactive).
For the sequence GGAAGUGGAACAGGACGUATT against Caps2, the z-score was -1.17 (inactive).
On to GGGAUCCCGCAAAAUCAGATT against Osm, for which the z-score was 0.63 (inactive).
For CCGCGUGUAUAAGUUGGUGTT against Mrpl9, the z-score was 1.23 (inactive).
Consider GGAGGAUAAGGAUACAGUATT against Cspg5, for which the z-score was 2.27 (active).
On to GGUCCUACAUCUCCUUCGATT against Cars, for which the z-score was -0.194 (inactive).
For the sequence “CCAGUGACAUUCAAUACCUTT against Lrif1”, the z-score is -1.52 (inactive).
The result for CCUAAACUCAGUGCCUCAGTT against Mrps36 reads 0.579 (inactive); that for GCCUGAUGUUGUUUCCAAATT against Lias, 2.67 (active).
Regarding GGGAGUUAUUUAAGAUUCUTT against Has1, the z-score was 0.0567 (inactive).
With CCUAUAUCAUCAUGGUUUGTT against Tmx1, the z-score was 2.4 (active).
The same measure for CGACAAGAAGACUUCGAAUTT against Mnt: -1.28 (inactive); for GGUGAUUGACAGAUUCUGATT against Nr4a1: -0.613 (inactive).
Consider CCAAUAACAGGAUUGAGAATT against Tnfrsf8, for which the z-score is -0.528 (inactive).
On to GCUGGACCUUCAUGUAAUATT against Pcsk1, for which the z-score was -0.234 (inactive).
In the case of GGGUAUUCUGUGUGUUACUTT against Hsd3b1, the z-score is 2.06 (active).
The result for CGUAGAUCUGGAUUGCUUUTT against Poli reads 1.74 (inactive); that for GCCCAGUCAAGACUAUUCGTT against Csnk2b, 1.58 (inactive); that for GCUCAUGACACUCUUCCUGTT against Spib, 1.45 (inactive).
On to GCAAAAGCUAAUAAACUUGTT against Acox2, for which the z-score was 0.921 (inactive).
As to GGAUAUUAUGUCUUUGCUATT against Ints2, the z-score was 0.499 (inactive).
For GGCUUAAGGUGAGAUAUUCTT against Sp9, the z-score was -0.524 (inactive).
The same measure for GGAUUACCGGCAGCUGGAATT against Dnm1: 2.24 (active).
The same measure for GGUGUACGAUCUGACCAAGTT against Cyb5a: 0.0756 (inactive); for GGAGCUUAGACAAAAAGCCTT against Spty2d1: -1.04 (inactive); for GCGGAACUUUCAUUGCUGGTT against Rabggta: 1.85 (inactive).
As to CCAUUUACCCAUGCGGCUATT against Creb3l2, the z-score is -1.94 (inactive).
As for CGCAGAUGAUUAAGUUGGUTT against Olfr1000, the z-score is 0.961 (inactive).
GCGACUCCUAUAAUUUCUATT against Rpa3: the z-score was -2.17 (active).
For CCCUUUCGGGCAAUGGACUTT against Olfr986, the z-score was -0.0157 (inactive).
For GCACCUCAAAAGAAUUCAUTT against Septin10, the z-score was 1.42 (inactive).
Turning to GCACUUCAGUUUACAAAACTT against Mier3, the z-score was -0.891 (inactive).
The same measure for GGCUCUGUGCAGACAUUUCTT against Pop5: -1.51 (inactive); for GGACAUUAUUUCUAUAUGGTT against Eif4e2: -1.2 (inactive); for GCCAGAGCUAGUUGAAUCCTT against Rce1: 1.14 (inactive).
Take GAAGCAGAACUUGAGCAAGTT against Phgdh: the z-score was 2.07 (active).
With GGAAGUGAGAAGAUGGAUATT against Fam163b, the z-score was 0.93 (inactive).
Take GCAUAUGGAGCAACUUGCUTT against Dsg1c: the z-score was -1.17 (inactive).
Regarding GGACCUGGAGUAUAUGCUGTT against Mgat4f, the z-score was -0.611 (inactive).
The result for GGAAGGAUAUUGGUUACCATT against Zmynd11 reads -2.28 (active); that for CCAAAAAGUUCAGUGUAAUTT against Rad9b, -1.09 (inactive).
As for GCAAAAGCGGGUCAAAAAATT against Lrrc72, the z-score was 2.27 (active).
CCGUGGCGUAUGUGAUCAATT against Map3k5: the z-score was -0.249 (inactive).
The result for GCAUGUCUCAACUAAGGACTT against Upk3b reads 1.03 (inactive).
The same measure for GGCCAGAUAUUAUAAGAAATT against Gtdc1: 0.332 (inactive); for GCAGUUACUUAUCAUCUGGTT against Inca1: 0.00859 (inactive).
For CGCAGAAAGAGCAUCAGAUTT against Atg9a, the z-score is -2.42 (active).
The result for GCUGAUUAACCCUCAGUAUTT against Gpc6 reads -0.531 (inactive).
The same measure for CCUUUGAUUCACAAUGGUUTT against Smad4: -0.0886 (inactive).
As to GGUUGAAUAUACUUAGCACTT against Gm5082, the z-score was 0.947 (inactive).
Regarding GGCAUAUGCACUUUAUUUCTT against Cep97, the z-score was -0.339 (inactive).
As to CCCUCUAUCCUUAAACCAUTT against Erg28, the z-score was -0.549 (inactive).
The result for CCAUUGCAGCAUACUGUCCTT against Serpina1b reads -0.402 (inactive); that for CCCAUGGAAUGAAAACAACTT against Gm4894, 2.58 (active); that for GGGUGUCACAAAAUAAAAUTT against Sigirr, -0.245 (inactive).
Regarding GGGAACCAGCCAGUUCAAGTT against Ap1g2, the z-score is 1.39 (inactive).
The result for GGAGAAUCUGGUCUGGGUATT against Septin4 reads 1.04 (inactive); that for GGAACACACAAUUUUAUCATT against 4933436I01Rik, -2.98 (active).
For CCUACAGAAUAGAAAAUUCTT against Elmod2, the z-score was -0.161 (inactive).
As to GGACGAACUCAUCAACAGUTT against Gtf2ird1, the z-score was -0.00436 (inactive).
Turning to GCUGAGACUUCGAGCCUAUTT against Polr2c, the z-score was -0.976 (inactive).
Take GGCCCUUCAUGAAGAGCAATT against Carf: the z-score was 2.07 (active).
The result for GCCUCAGUUAUUUAAUGAATT against Mpp3 reads -0.414 (inactive); that for GGCAACACGAUGCAGCAGUTT against Fam50a, -0.36 (inactive); that for CCAUUCAUACCAUACCUGUTT against Tmem50a, -0.521 (inactive).
As to GCCUUAUGGUUUUGUAUUUTT against Nap1l1, the z-score is -2.38 (active).
Take CGGAAUCAUUCGGAAUGAGTT against Capza3: the z-score was -1.01 (inactive).
The same measure for GGAUCUUUUAGCUAACCUATT against Tesk2: 1.84 (inactive).
